Reference: paper PMC8384837, “Expanding the binding specificity for RNA recognition by a PUF domain”
Where a chain is given by its changes, count along the chain named.

Assays:
Assay in all cases: yeast three-hybrid, YBZ-1, SC-Leu-His + 0.5 mM 3-AT, 4 days
Conditions in all cases: tags: N-Gal4 AD-HA kept; label: inside an RPR1-promoter hybrid RNA with tandem MS2 sites; ssRNA
PUM1 PUF domain R4-DWL = PUM1 PUF domain R4-DWL (Homo sapiens, UniProt Q14671 828-1176, N971D;H972W;Q975L)
Summary of the method: (§1)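 Pumilio-1 PUF domain libraries, randomized (NNK) at the three base-contacting residues of each repeat, were co-expressed with matching RNA elements from a centromeric plasmid in strain YBZ-1 (LexA–MS2 coat fusion, HIS3 reporter). Transformants were plated on SC-Leu (input) and SC-Leu-His + 0.5 mM 3-AT (selection) for four days, and repeat regions were PCR-amplified and Illumina-sequenced. The interaction score is the log2 change in variant frequency from input to selection, with pseudocount 1 where absent.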

PUM1 PUF domain R3-LWQ = PUM1 PUF domain R3-LWQ (Homo sapiens, UniProt Q14671 828-1176, C935L;R936W)
Summary of the method: as §1

PUM1 PUF domain R6-LFT = molecular target: T1, PUM1 PUF domain R6-LFT (Homo sapiens, UniProt Q14671 828-1176, N1043L;Y1044F;Q1047T)
T1 sequence: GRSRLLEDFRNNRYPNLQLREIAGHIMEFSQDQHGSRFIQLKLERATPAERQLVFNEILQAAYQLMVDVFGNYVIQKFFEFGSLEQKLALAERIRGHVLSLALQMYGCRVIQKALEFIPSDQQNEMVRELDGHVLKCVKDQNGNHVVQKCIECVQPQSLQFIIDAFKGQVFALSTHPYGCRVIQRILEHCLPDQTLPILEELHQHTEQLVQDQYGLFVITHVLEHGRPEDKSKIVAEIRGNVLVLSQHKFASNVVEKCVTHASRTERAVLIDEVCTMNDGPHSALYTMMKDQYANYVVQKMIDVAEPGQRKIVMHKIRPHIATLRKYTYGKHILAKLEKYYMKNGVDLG
Summary of the method: as §1

PUM1 PUF domain R5-FQR = PUM1 PUF domain R5-FQR (Homo sapiens, UniProt Q14671 828-1176, C1007F;R1008Q;Q1011R)
Summary of the method: as §1

PUM1 PUF domain R5-KHA = PUM1 PUF domain R5-KHA (Homo sapiens, UniProt Q14671 828-1176, C1007K;R1008H;Q1011A)
Summary of the method: as §1

PUM1 PUF domain R4-CRV = PUM1 PUF domain R4-CRV (Homo sapiens, UniProt Q14671 828-1176, N971C;H972R;Q975V)
Summary of the method: as §1

PUM1 PUF domain R4-DYL = PUM1 PUF domain R4-DYL (Homo sapiens, UniProt Q14671 828-1176, N971D;H972Y;Q975L)
Summary of the method: as §1

PUM1 PUF domain R8-KFT = PUM1 PUF domain R8-KFT (Homo sapiens, UniProt Q14671 828-1176, N1122K;Y1123F;Q1126T)
Summary of the method: as §1

PUM1 PUF domain R6-FYA = molecular target: T2, PUM1 PUF domain R6-FYA (Homo sapiens, UniProt Q14671 828-1176, N1043F;Q1047A)
T2 sequence: T1 sequence with L216F, F217Y, T220A
Summary of the method: as §1

PUM1 PUF domain R3-GHH = PUM1 PUF domain R3-GHH (Homo sapiens, UniProt Q14671 828-1176, C935G;R936H;Q939H)
Summary of the method: as §1

PUM1 PUF domain R5-GWL = PUM1 PUF domain R5-GWL (Homo sapiens, UniProt Q14671 828-1176, C1007G;R1008W;Q1011L)
Summary of the method: as §1

PUM1 PUF domain R6-NRG = molecular target: T3, PUM1 PUF domain R6-NRG (Homo sapiens, UniProt Q14671 828-1176, Y1044R;Q1047G)
T3 sequence: T1 sequence with L216N, F217R, T220G
Summary of the method: as §1

PUM1 PUF domain R2-GWY = PUM1 PUF domain R2-GWY (Homo sapiens, UniProt Q14671 828-1176, N899G;Y900W;Q903Y)
Summary of the method: as §1

PUM1 PUF domain R4-MLC = PUM1 PUF domain R4-MLC (Homo sapiens, UniProt Q14671 828-1176, N971M;H972L;Q975C)
Summary of the method: as §1

PUM1 PUF domain R8-QWG = PUM1 PUF domain R8-QWG (Homo sapiens, UniProt Q14671 828-1176, N1122Q;Y1123W;Q1126G)
Summary of the method: as §1

PUM1 PUF domain R8-TFN = PUM1 PUF domain R8-TFN (Homo sapiens, UniProt Q14671 828-1176, N1122T;Y1123F;Q1126N)
Summary of the method: as §1

PUM1 PUF domain R7-LFR = PUM1 PUF domain R7-LFR (Homo sapiens, UniProt Q14671 828-1176, S1079L;N1080F;E1083R)
Summary of the method: as §1

PUM1 PUF domain R5-DHS = PUM1 PUF domain R5-DHS (Homo sapiens, UniProt Q14671 828-1176, C1007D;R1008H;Q1011S)
Summary of the method: as §1

PUM1 PUF domain R5-DME = PUM1 PUF domain R5-DME (Homo sapiens, UniProt Q14671 828-1176, C1007D;R1008M;Q1011E)
Summary of the method: as §1

PUM1 PUF domain R3-RIC = PUM1 PUF domain R3-RIC (Homo sapiens, UniProt Q14671 828-1176, C935R;R936I;Q939C)
Summary of the method: as §1

PUM1 PUF domain R5-GWL, sequence (Q14671 828-1176 C1007G/R1008W/Q1011L): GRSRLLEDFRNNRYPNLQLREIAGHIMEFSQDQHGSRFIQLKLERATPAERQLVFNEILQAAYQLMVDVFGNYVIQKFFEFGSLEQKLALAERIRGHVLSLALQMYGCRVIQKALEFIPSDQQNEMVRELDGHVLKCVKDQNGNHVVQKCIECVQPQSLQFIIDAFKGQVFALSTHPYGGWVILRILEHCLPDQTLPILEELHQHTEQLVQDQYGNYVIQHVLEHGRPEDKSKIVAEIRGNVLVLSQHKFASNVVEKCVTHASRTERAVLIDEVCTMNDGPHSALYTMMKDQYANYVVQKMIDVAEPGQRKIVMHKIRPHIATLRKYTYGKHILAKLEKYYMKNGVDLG

## GGCUAGAACUAGUGGAUCCCCCGGCGCCCGGCGGCUCGAGCCCGGGUAAGUGUAUAUAGUCUGCAUGCCGCCGGGCGCCAUGCCUGCAGGUCGACUCUAGAAAACAUG
PUM1 PUF domain R4-DWL
  binding signal: 5.76 log2 enrichment (interaction score)

## GGCUAGAACUAGUGGAUCCCCCGGCGCCCGGCGGCUCGAGCCCGGGUAAGUGUAAGUAGUCUGCAUGCCGCCGGGCGCCAUGCCUGCAGGUCGACUCUAGAAAACAUG
PUM1 PUF domain R3-LWQ
  binding signal: 5.4 log2 enrichment (interaction score)

## GGCUAGAACUAGUGGAUCCCCCGGCGCCCGGCGGCUCGAGCCCGGGUAAGUGAAAAUAGUCUGCAUGCCGCCGGGCGCCAUGCCUGCAGGUCGACUCUAGAAAACAUG
PUM1 PUF domain R6-LFT
  binding signal: 6.33 log2 enrichment (interaction score)

## GGCUAGAACUAGUGGAUCCCCCGGCGCCCGGCGGCUCGAGCCCGGGUAAGUGUCAAUAGUCUGCAUGCCGCCGGGCGCCAUGCCUGCAGGUCGACUCUAGAAAACAUG
PUM1 PUF domain R5-FQR
  binding signal: 2.5 log2 enrichment (interaction score)
PUM1 PUF domain R5-KHA
  binding signal: 6.11 log2 enrichment (interaction score)

## GGCUAGAACUAGUGGAUCCCCCGGCGCCCGGCGGCUCGAGCCCGGGUAAGUGUAAAUAGUCUGCAUGCCGCCGGGCGCCAUGCCUGCAGGUCGACUCUAGAAAACAUG
PUM1 PUF domain R4-CRV
  binding signal: 2.54 log2 enrichment (interaction score)
PUM1 PUF domain R4-DYL
  binding signal: 6.7 log2 enrichment (interaction score)
PUM1 PUF domain R8-KFT
  binding signal: 4.46 log2 enrichment (interaction score)
PUM1 PUF domain R6-FYA
  binding signal: 4.17 log2 enrichment (interaction score)
PUM1 PUF domain R3-GHH
  binding signal: 3.86 log2 enrichment (interaction score)
PUM1 PUF domain R5-GWL
  binding signal: 2.66 log2 enrichment (interaction score)
PUM1 PUF domain R6-NRG
  binding signal: 3.99 log2 enrichment (interaction score)
PUM1 PUF domain R4-DWL
  binding signal: 6.99 log2 enrichment (interaction score)
PUM1 PUF domain R2-GWY
  binding signal: 1.07 log2 enrichment (interaction score)
PUM1 PUF domain R4-MLC
  binding signal: 2.59 log2 enrichment (interaction score)
PUM1 PUF domain R8-QWG
  binding signal: 2.95 log2 enrichment (interaction score)
PUM1 PUF domain R5-KHA
  binding signal: 3.94 log2 enrichment (interaction score)

## GGCUAGAACUAGUGGAUCCCCCGGCGCCCGGCGGCUCGAGCCCGGGUAAGCGUAAAUAGUCUGCAUGCCGCCGGGCGCCAUGCCUGCAGGUCGACUCUAGAAAACAUG
PUM1 PUF domain R8-TFN
  binding signal: 2.95 log2 enrichment (interaction score)
PUM1 PUF domain R8-QWG
  binding signal: 2.14 log2 enrichment (interaction score)

## GGCUAGAACUAGUGGAUCCCCCGGCGCCCGGCGGCUCGAGCCCGGGUAAGUUUAAAUAGUCUGCAUGCCGCCGGGCGCCAUGCCUGCAGGUCGACUCUAGAAAACAUG
PUM1 PUF domain R7-LFR
  binding signal: 5.84 log2 enrichment (interaction score)

## GGCUAGAACUAGUGGAUCCCCCGGCGCCCGGCGGCUCGAGCCCGGGUAAGUGUUAAUAGUCUGCAUGCCGCCGGGCGCCAUGCCUGCAGGUCGACUCUAGAAAACAUG
PUM1 PUF domain R5-DHS
  binding signal: 4.63 log2 enrichment (interaction score)
PUM1 PUF domain R5-GWL
  binding signal: 3.36 log2 enrichment (interaction score)
PUM1 PUF domain R5-FQR
  binding signal: 3.58 log2 enrichment (interaction score)

## GGCUAGAACUAGUGGAUCCCCCGGCGCCCGGCGGCUCGAGCCCGGGUAAGUGUAAAAAGUCUGCAUGCCGCCGGGCGCCAUGCCUGCAGGUCGACUCUAGAAAACAUG
PUM1 PUF domain R2-GWY
  binding signal: 3.42 log2 enrichment (interaction score)

## GGCUAGAACUAGUGGAUCCCCCGGCGCCCGGCGGCUCGAGCCCGGGUAAGUGUGAAUAGUCUGCAUGCCGCCGGGCGCCAUGCCUGCAGGUCGACUCUAGAAAACAUG
PUM1 PUF domain R5-DME
  binding signal: 2.8 log2 enrichment (interaction score)
PUM1 PUF domain R5-GWL
  binding signal: 3.27 log2 enrichment (interaction score)

## GGCUAGAACUAGUGGAUCCCCCGGCGCCCGGCGGCUCGAGCCCGGGUAAGUCUAAAUAGUCUGCAUGCCGCCGGGCGCCAUGCCUGCAGGUCGACUCUAGAAAACAUG
PUM1 PUF domain R7-LFR
  binding signal: 4.97 log2 enrichment (interaction score)

## GGCUAGAACUAGUGGAUCCCCCGGCGCCCGGCGGCUCGAGCCCGGGUAAGUGUAAUUAGUCUGCAUGCCGCCGGGCGCCAUGCCUGCAGGUCGACUCUAGAAAACAUG
PUM1 PUF domain R3-RIC
  binding signal: 3.78 log2 enrichment (interaction score)
PUM1 PUF domain R3-LWQ
  binding signal: 4.13 log2 enrichment (interaction score)

## GGCUAGAACUAGUGGAUCCCCCGGCGCCCGGCGGCUCGAGCCCGGGUAAGUGUACAUAGUCUGCAUGCCGCCGGGCGCCAUGCCUGCAGGUCGACUCUAGAAAACAUG
PUM1 PUF domain R4-DWL
  binding signal: 4.62 log2 enrichment (interaction score)
